In PubChem BioAssay:
Unmarked numbers belong to inactive results. The list shows a part of the results. Activity calls are given as the source filed them.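 Rule for the calls, unless noted: active = inhibition above the hit cutoff set in the earlier primary screen (cut at about 27% in these data); inactive = the rest.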

Target: Bcl-2-like protein 1 (Homo sapiens) (UniProt Q07817)
Test: Bcl-xL BH3-peptide displacement, hit confirmation – biochemical, fluorescence polarization, counter-screen for MCL1 inhibitor project (AID 2166;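 active = inhibition above a cutoff equal to the mean inhibition of all tested compounds plus 3 SD, cut at about 30% in these data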)
Conditions: GST-Bcl-xL / FITC-Bim BH3 peptide FP binding; at 10.9 µM; active compounds read high

Bcl-2-like protein 1 (Homo sapiens), sequence (Q07817 whole entry, looked up): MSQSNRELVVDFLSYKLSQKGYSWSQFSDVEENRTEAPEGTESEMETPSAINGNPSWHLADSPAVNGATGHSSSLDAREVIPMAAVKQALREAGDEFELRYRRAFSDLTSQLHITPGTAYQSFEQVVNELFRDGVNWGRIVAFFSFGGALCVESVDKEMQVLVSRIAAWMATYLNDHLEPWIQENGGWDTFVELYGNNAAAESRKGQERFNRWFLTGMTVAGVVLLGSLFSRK

SMILES	inhibition
COc1ccc(N2C(=O)/C(=C/c3ccco3)C(=O)NC2=S)cc1	50.7% (active)
O=C1NC(=O)N(c2ccccc2)C(=O)/C1=C/c1ccc([N+](=O)[O-])s1	36.9% (active)
COc1cccc(N2C(=O)NC(=O)/C(=C\c3cn(C)c4ccccc34)C2=O)c1	189% (active)

Target: Protein phosphatase methylesterase 1 (Homo sapiens) (UniProt Q9Y570)
Test: human PME-1 methylesterase inhibition confirmation – biochemical, fluorescence polarization, FP-Rh probe, triplicate (AID 2171);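 note: 0% = enzyme with DMSO and 100% = wells lacking PME-1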
Conditions: recombinant PME-1, FP-Rh probe fluorescence polarization; at 5.9 µM; active compounds read high

Protein phosphatase methylesterase 1 (Homo sapiens), sequence (Q9Y570 whole entry, looked up): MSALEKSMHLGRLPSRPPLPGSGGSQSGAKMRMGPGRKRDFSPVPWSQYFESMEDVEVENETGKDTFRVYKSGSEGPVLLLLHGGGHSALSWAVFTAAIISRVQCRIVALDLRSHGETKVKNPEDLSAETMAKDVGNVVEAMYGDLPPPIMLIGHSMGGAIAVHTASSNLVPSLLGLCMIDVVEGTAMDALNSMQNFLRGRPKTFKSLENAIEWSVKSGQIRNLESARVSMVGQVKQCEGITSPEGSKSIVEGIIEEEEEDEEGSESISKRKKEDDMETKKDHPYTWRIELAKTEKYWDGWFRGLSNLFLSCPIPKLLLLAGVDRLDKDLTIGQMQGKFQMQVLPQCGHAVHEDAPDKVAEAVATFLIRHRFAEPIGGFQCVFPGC

SMILES	inhibition
Nc1c(C(=O)NCc2ccco2)c2nc3ccccc3nc2n1CCN1CCOCC1	7.2%
O=P(Oc1ccccc1)(Oc1ccccc1)C(O)c1ccc(Cl)cc1 (stereo unspecified)	59.3% (active)
O=c1[nH]c(=S)[nH]c(O)c1N=Nc1cc(S(=O)(=O)Nc2ccc(Cl)cc2)ccc1Cl	40.5% (active)
CCN(CC)S(=O)(=O)c1cc(NC(=O)C(C)N2CC=C(c3ccccc3)CC2)ccc1C (stereo unspecified)	43.7% (active)
Cc1ccc(C(O)P(=O)(Oc2ccccc2)Oc2ccccc2)cc1 (stereo unspecified)	59.9% (active)
COc1cccc(OC)c1C1=NCC(=O)Nc2c1oc1ccc(Br)cc21	52.8% (active)
CC(C)CCOP(N)(=O)Oc1ccccc1Cl (stereo unspecified)	42.3% (active)
C[n+]1c(-c2ccccc2)c2cc(N)ccc2c2ccc(N)cc21	83.5% (active)
O=C(CN1CC=C(c2ccccc2)CC1)Nc1c(Cl)cccc1Cl	28.2% (active)
CCCCn1c(C)c(C(=O)OCC)c2c(CN3CCCC3)c(O)ccc21	10.3%
NP(=O)(OCC(F)(F)F)Oc1ccc(Cl)cc1 (stereo unspecified)	30.6% (active)
CC(C)C(=O)c1cn(Cc2ccccc2C#N)c2ccccc12	62.8% (active)
CC(=O)c1ccc2c(c1)C1C(Cl)C(Sc3ccccc3[N+](=O)[O-])CC1C(C(=O)O)N2 (stereo unspecified)	25.9%
NP(=O)(OCCCc1ccccc1)Oc1ccccc1Cl (stereo unspecified)	86.4% (active)
Oc1ccc(/C=N/NP(=S)(c2ccccc2)c2ccccc2)c(O)c1O	-8.43%
Cc1cc(Br)c(NC(=O)CN2CC=C(c3ccccc3)CC2)c(Br)c1	44.9% (active)
CCOC(=O)c1c(NS(=O)(=O)c2ccccc2)n(CCCOC)c2nc3ccccc3nc12	0.94%
Oc1c(Br)c(Br)c(Br)c(Br)c1Br	84.2% (active)
O=c1c2ccccc2nc(/C=C/c2ccc(O)c(O)c2)n1-c1ccccc1	-7.92%
CN(C)C1(c2nnnn2CCOC(=O)Nc2ccc(Cl)cc2)CCCCC1	25%
COC(=O)c1nc(-c2ccc3c(n2)C(=O)C(N)=C(OC)C3=O)c(N)c(-c2ccc(OC)c(OC)c2O)c1C	67.4% (active)
COc1ccc(-n2c(/C=C/c3ccc(O)c(O)c3)nc3ccccc3c2=O)cc1	-10.6%
Cc1oc(-c2ccccc2)nc1CN1C(=O)CN=C(c2ccccc2)c2ccccc21	66.1% (active)

System: HIV-1 integrase (multimerization)
Test: stimulation of HIV-1 integrase oligomerization – biochemical, TR-FRET, counter-screen for LEDGF/p75 integration inhibitor project (AID 1053131; in the data active = activation above about 8.9%)
Conditions: TR-FRET HIV-1 integrase multimerization, at 7.7 µM, active compounds read high

SMILES	activation
O=C1NC(=O)N(Cc2ccco2)C(=O)/C1=C\c1ccc(-c2ccc(F)cc2)o1	1.86%
Cc1c(C(=O)O)cccc1-n1c(C)cc(/C=C2\C(=O)NC(=O)N(c3ccc4c(c3)OCO4)C2=O)c1C	0.15%
CCOC(=O)c1c(N)n(Cc2ccccc2)c2nc3ccccc3nc12	-0.51%
Cc1cc(/C=C2/C(=O)NC(=O)N(Cc3ccco3)C2=O)c(C)n1-c1ccc(C(=O)O)cc1	5.24%
CCOc1cccc(=NC2CCCCC2)c2c(C)[nH]c(C)c12	0.2%

System: not listed separately
Test: compounds disturbing TR-FRET signal readout – biochemical, HIV-1 IN multimerization, artefact control for LEDGF/p75-dependent integration inhibitor project, confirmation (AID 1053135;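 active = inhibition above the mean over all tested compounds plus 3 SD, which no compound reached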;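 note: 0% = integrase with antibodies and DMSO and 100% = antibodies without integrase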)
Conditions: TR-FRET optical interference counterscreen, at 7.7 µM, active compounds read high

SMILES	inhibition
O=C1NC(=O)N(Cc2ccco2)C(=O)/C1=C\c1ccc(-c2ccc(F)cc2)o1	-6.88%
Cc1c(C(=O)O)cccc1-n1c(C)cc(/C=C2\C(=O)NC(=O)N(c3ccc4c(c3)OCO4)C2=O)c1C	-0.77%
CCOC(=O)c1c(N)n(Cc2ccccc2)c2nc3ccccc3nc12	2.59%
Cc1cc(/C=C2/C(=O)NC(=O)N(Cc3ccco3)C2=O)c(C)n1-c1ccc(C(=O)O)cc1	-26.4%
CCOc1cccc(=NC2CCCCC2)c2c(C)[nH]c(C)c12	-0.97%

System: HIV-1 integrase / human LEDGF/p75 complex
Test: blockers of LEDGF/p75-dependent integrase activity – biochemical, TR-FRET, confirmation (AID 1053136; in the data active = inhibition above about 14%)
Conditions: TR-FRET LEDGF/p75-dependent HIV-1 integration, at 3.7 µM, active compounds read high

SMILES	inhibition
O=C1NC(=O)N(Cc2ccco2)C(=O)/C1=C\c1ccc(-c2ccc(F)cc2)o1	11.9%
Cc1c(C(=O)O)cccc1-n1c(C)cc(/C=C2\C(=O)NC(=O)N(c3ccc4c(c3)OCO4)C2=O)c1C	22.9% (active)
CCOC(=O)c1c(N)n(Cc2ccccc2)c2nc3ccccc3nc12	-1.64%
Cc1cc(/C=C2/C(=O)NC(=O)N(Cc3ccco3)C2=O)c(C)n1-c1ccc(C(=O)O)cc1	36.5% (active)
CCOc1cccc(=NC2CCCCC2)c2c(C)[nH]c(C)c12	-1.3%
